# Laboratory results taken from the supplement of paper PMC6555819.
# Tested on: PPARg:RXRa 90nM:30nM, anti-RXR (NR concentration 90 nM, RXRa partner concentration 30 nM)
# Assay: PBM binding z-score (relative to random genomic background probes); higher = stronger binding; sequences stand for … in GC…GCGATTGACAGCGTAGAATGAAGG
# Outline: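 Regression normalization was applied to scanned fluorescence from custom Agilent 4×180K protein-binding microarrays. Before scanning, arrays were incubated 1 h with ligand-free nuclear receptor dimers, and binding was detected with antibodies against each partner (one per run). Binding z-scores use the random background probes as reference.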
row,Sequence,PBM binding z-score
1,TCATATAGGCAAAAGGTGAAAGTCGGTGTGGTAA,8.15
2,ATATGTAGGTTAGCTGGGGTCATTCAGACTAGGC,4.46
3,GCAACGAGGGCAAAGTTGATAGCATCTGTCGACG,6.51
4,CCTTACGGGTCGCTCCAGGTTATAGCATCGGAGT,-0.391
5,ATGTCTAGGTAAGACTCAGTTCAGTGAAGAACGC,-0.0514
6,GATTCAGGGTCAAGGCCAGAGTACGCGTATTGAT,5.41
7,CGTCAAAGCTCAAGGTAACGTAACAGAAAGCAGC,0.133
8,CCTATTAGTTGACCACAAGGGCAACCGAAGCTCG,0.256
9,ATATGTAGCTTAGCTGGGGTCATTCAGACTAGGC,1.59
10,CTACCAAGGTGAACAAGCTCGTTGATTACTATTC,0.167
11,CTCGAAAGGTCGTGCTCAGGTGACTATACCAAAC,2.76
12,CGAACTAGGTCAAGAACAGTGAATCTCCGCACGC,5.49
13,ACTATTAGGTGACTTAGGGCAACCGATACGACGC,0.872
14,TAGCCTAGGTCAAGGGCCAGTATACCACGCGAAC,3.59
15,ACTTACGGGTCAACGAGGTTATTGCACGCGTATA,3.88
16,CGTCAAAGTTCAAGGTAACGTTACAGAAAGCAGC,4.37
17,CAATCTAGGTCACCGGAAGGTCAAAGTCCGCATG,8.12
18,CCGAGTGGGGCAAAGGTTACCATACTCAGTACGA,11
19,AATAGAGGGTCACTAGGCCAGAGTAGGTACGAAT,4.4
20,ACCTCTAGGTAACCAAGTTCAGTGAATGCCGAAC,0.404

row,Sequence,PBM binding z-score
1,CGTCAAAGTTCAAGGTAACGTGACAGAAAGCAGC,3.9
2,TCTCGGAGGACACGAAGGTCAGAGCTTTCCAGAG,1.96
3,CGAACTAGGTCACTGACAGGACAGTGAATAGTAA,6.09
4,CATACAGGGTCAGCTAGGCCCGAGTAGGGACGGC,1.72
5,AGAATGAGGTTACCAAAGCTCAGGGAAACGCTTG,1.81
6,ATCTCTAGGTAAAGTTCAGTGACAGATCGATAGA,4.24
7,TCGGGTAGGTTACCAATGGGGCATTCAGCTTTCT,1.63
8,TAGCCTAGGTCATTCAGGGGCCAGTAGAGAAAGC,1.53
9,ATCGAAAGGTCTTGAGGTGAGTATACAGAAAGGC,0.647
10,AGGATGAGGTTAAGATCAGGGAAACAGAATACAT,1.01
11,CCTCGGAGGACAACAGGAGGGCAGAGCTGCCAGA,-1.32
12,TCTGCTAGCTCAGTTGGTCAGCTAACGAGCTGCC,0.449
13,TCTAGTTGGTCAGAGGTCACACACTCGAAATGCG,9.17
14,GCATATAAGTAATACAAGGTGAAAGTCCGATTGT,0.301
15,TTAGCAAGGTGAAAGGTCGTTGATGCACGCCTTG,9.55
16,AGCCAAAGTTCAGGACGAGGTAACGTAAAGCACG,2.74
17,AGAACGAGGGCATGCTGAGTTGATAGCAGAGTAG,0.416
18,ACTATTAATTGAGACGAGGGCAACCGATAGGTTG,0.408
19,CTCGAATGGTCGGTTGAGGTGAGTATACGGATAA,-0.0856
20,GCGACTGGGGCAAAGCAGGTTACCATAAGGTTGG,0.47
